# Experimental data: PubChem BioAssay (NCI)
# About 83,000 compounds went through this panel and 20% of them were active in at least one assay; those are over-represented in the sample as a whole.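 Method: cells in 96-well plates; compound added at one concentration; 48 h incubation; percent growth measured; values under 10 scored active.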 Unmarked numbers belong to inactive results. Calls of active or inactive are those of the source.
# Key:
# Assay in all cases: NCI-60 one-dose screen, 48 h (100 = growth as untreated, 0 = no growth, -100 = all killed)
# Conditions in all cases: 10 µM
# [1] = test system: DU-145 prostate
# [2] = test system: K-562 leukemia
# [3] = test system: MALME-3M melanoma
# [4] = test system: MDA-MB-231 breast
# [5] = test system: RXF 393 renal
# [6] = test system: SF-268 CNS
# [7] = test system: SF-295 CNS
# [8] = test system: SF-539 CNS
# [9] = test system: UACC-257 melanoma
# [10] = test system: M14 melanoma
# [11] = test system: HCT-15 colon
# [12] = test system: HT29 colon
# [13] = test system: SNB-75 CNS
# [14] = test system: PC-3 prostate
# [15] = test system: SK-MEL-5 melanoma
# [16] = test system: UACC-62 melanoma
# [17] = test system: LOX IMVI melanoma
# [18] = test system: SK-MEL-28 melanoma
# [19] = test system: SNB-19 CNS
# [20] = test system: U251 CNS
Structure (SMILES),growth [1],growth [2],growth [3],growth [4],growth [5],growth [6],growth [7],growth [8],growth [9],growth [10],growth [11],growth [12],growth [13] [%],growth [14],growth [15],growth [16],growth [17],growth [18],growth [19],growth [20]
N#Cc1c(-c2ccc(Cl)cc2)n(O)c2ccccc12,25.4%,11.6%,6.37% (active),30.5%,9.91% (active),32.5%,42.1%,-10.1% (active),47.4%,13.5%,22.6%,82.8%,12.5,41.2%,-57.5% (active),8.34% (active),23.8%,15.6%,–,–
CN(C)CCOc1ccccc1NC1=C(Cl)C(=O)C(Nc2ccccc2OCCN(C)C)=C(Cl)C1=O,84.7%,-12.6% (active),64.7%,53.1%,68.5%,86%,103%,101%,85.2%,92.9%,79.7%,15%,107,84.3%,93.6%,95.6%,-65.7% (active),109%,93.9%,–
CCN(CC)CCOc1cccc2c1C(=O)c1cccc(OCCN(CC)CC)c1C2=O,27.1%,27.9%,52%,42.4%,42.4%,40.8%,32.5%,37.3%,70.7%,35.4%,57%,13.8%,53.3,32.2%,72%,56.9%,18.2%,82.5%,–,24.8%
COC(=O)c1c[nH]c2cc(OC(C)C)c(OC(C)C)cc2c1=O,110%,98.9%,125%,109%,94.7%,104%,105%,91%,87.6%,108%,101%,95.6%,–,93.1%,98.3%,106%,95.9%,117%,105%,6.2% (active)
COc1ccc(/C=C2\CCCC3C2=Nc2ccccc2NC3c2ccc(OC)cc2)cc1 (stereo unspecified),101%,50.9%,94.3%,82.4%,99.9%,102%,89.8%,135%,81.9%,71.1%,93.9%,–,101,86.9%,88.5%,68%,57.4%,98.3%,92%,80.9%
CC(C)(C)OC(=O)N1CCc2c(sc3ncnc(N/N=C/c4cccc(Br)c4)c23)C1,62.4%,19.3%,66.9%,49.9%,63.5%,63.9%,64.7%,53.3%,80.8%,43%,18.8%,47.7%,67.6,44.4%,44.1%,43%,33.1%,75.2%,–,51%
O=C(NCCCNS(=O)(=O)c1ccc(Cl)cc1)Nc1ccc(-n2cc(-c3ccncc3)c(-c3ccc(Cl)c(O)c3)n2)cc1,46.6%,10.1%,37.6%,-19.3% (active),18.9%,49.1%,2.43% (active),47.9%,33.7%,18.1%,36.1%,–,61.7,17.3%,2.07% (active),42.8%,24.1%,40.7%,51.1%,37.6%
NNC(=O)Oc1c(Cl)cc(Cl)cc1[N+](=O)[O-],103%,102%,94.4%,113%,113%,102%,103%,105%,104%,101%,99.2%,100%,106,107%,103%,104%,98%,108%,–,97.5%
CCN(CC)CCCC(Nc1c2ccc(Cl)cc2nc2ccc(OC)cc12)c1ccc(F)cc1 (stereo unspecified),32.6%,-42.8% (active),-75.4% (active),-15.2% (active),-71.1% (active),67.8%,91.5%,-82.3% (active),-55.3% (active),-79.2% (active),1.06% (active),5.7% (active),93.3,73%,-95.7% (active),109%,-73.2% (active),-83.5% (active),–,-29% (active)
O=C(Cn1cc(CO)nn1)Nc1nc2ccccc2s1,113%,94.8%,93.8%,100%,112%,99%,106%,95%,104%,94.7%,105%,99.5%,92.4,96.3%,102%,97%,95.1%,106%,–,102%
C/C=C/C1=CN2C(=O)c3cc(OC4OC(C)C(NC)C(C)(O)C4O)c(C)c(O)c3N=C[C@@H]2C1 (stereo partly specified),-12.7% (active),4.18% (active),-51.9% (active),-10.1% (active),-40.5% (active),-35.5% (active),-25% (active),-46.1% (active),-6.48% (active),-63.2% (active),4.24% (active),5.18% (active),–,3.42% (active),-62.2% (active),-90.8% (active),-21.4% (active),-37.2% (active),9.3% (active),5.6% (active)
Cc1ccc(C(=O)C2C(=O)C3CCC2C3)cc1 (stereo unspecified),121%,102%,121%,107%,109%,108%,101%,106%,94.1%,111%,106%,108%,93.7,94.2%,102%,98.9%,95.4%,99.6%,95.7%,–
O=C1/C=C/[C@@H](O)[C@@H]2C[C@@H](O)C[C@H]2/C=C/CCC[C@@H](C(F)(F)F)O1,119%,92%,65%,96.7%,42.7%,93.9%,97.2%,105%,51.8%,112%,100%,39.9%,60.7,92.9%,60.5%,–,71.3%,61.8%,97.1%,–
CC(C)(C)OC(=O)CC(S(=O)(=O)c1ccccc1)S(=O)(=O)c1ccccc1,94.2%,43.9%,-41.1% (active),103%,69.4%,102%,110%,107%,91.9%,116%,77.9%,104%,99.2,101%,94.2%,103%,94.7%,105%,95.2%,–
CN(C)CCOc1cccc(-c2nc3sccn3c2-c2ccnc(S(C)(=O)=O)n2)c1,93%,101%,101%,80.2%,104%,101%,100%,86.6%,106%,105%,92.3%,–,87.7,80.8%,98.3%,91.4%,92.1%,100%,87.5%,90%
O=C(Nc1cc(Cl)cc2c1-c1ccc(Cl)cc1C2O)C(Cl)Cl (stereo unspecified),60.1%,81.9%,105%,74.4%,63.8%,91.9%,83.4%,84.2%,89.8%,85.3%,82.5%,84.9%,65.9,67.7%,41.5%,60.3%,76.2%,84.6%,–,–
